Shown are actives, neighbours in structure and some others; about 1.2% of the full set was active somewhere.
Rv3671c inh = inhibits the M. tuberculosis serine protease Rv3671c | inhibition, % at 5.96 µM | hit rate 0.048% among 320,000 | AID 2606; in the data active = inhibition above about 38%;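 note: extracellular domain of Rv3671c used as enzyme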
RecA intein inh = blocks M. tuberculosis RecA intein splicing; P9WHJ3; cell-free RecA intein splicing, fluorescence; inhibition, % (test concentration not listed); hit rate 0.75% among 290,000; AID 2221; in the data active = inhibition above about 30%
Mtb UGM inh = blocks M. tuberculosis UGM enzyme; purified UGM, fluorescence polarization probe displacement; inhibition, % at 10 µM; hit rate 0.06% among 320,000; P9WIQ1; in the data active = inhibition above about 10%, passing the limit was not always enough
Target sequence (P9WIQ1 whole entry, looked up): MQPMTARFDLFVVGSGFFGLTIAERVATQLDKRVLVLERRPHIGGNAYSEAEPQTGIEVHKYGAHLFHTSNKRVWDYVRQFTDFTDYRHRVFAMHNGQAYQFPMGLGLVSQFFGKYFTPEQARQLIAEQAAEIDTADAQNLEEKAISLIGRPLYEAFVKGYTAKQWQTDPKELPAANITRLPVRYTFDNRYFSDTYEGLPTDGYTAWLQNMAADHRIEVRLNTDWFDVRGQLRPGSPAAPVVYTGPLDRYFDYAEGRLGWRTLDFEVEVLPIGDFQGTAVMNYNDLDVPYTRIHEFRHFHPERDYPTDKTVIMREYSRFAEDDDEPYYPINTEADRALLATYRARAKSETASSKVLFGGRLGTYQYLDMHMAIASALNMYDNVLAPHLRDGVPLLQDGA
Mtb betalactam = beta-lactam sensitization of Mtb H37Rv; M. tuberculosis H37Rv growth with meropenem, percent inhibition; inhibition, % at 25 µM; hit rate 0.27% among 330,000; AID 434955;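 note: growth measured after seven days incubation then overnight dye step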
CCHFV vOTU inh = blocks the CCHF virus ovarian tumor domain protease; CCHFV vOTU protease, Pep-AMC fluorescence; inhibition, % at 11.5 µM; hit rate 0.55% among 370,000; in the data active = inhibition above about 30%
GFP chromophore = counter-screen: blocks GFP chromophore formation | shares compounds with RecA intein inh | cell-free GFP chromophore formation, fluorescence | EC50, µM | hit rate 83% among 2,100 | AID 434968
Large screens that a line does not name were inactive (follow-up assays come after a bar, where shown). Unless noted, the rule behind the calls is not given here.

COc1ccc(-c2nc3ccccc3nc2-c2ccc(OC)c(OC)c2)cc1OC	none
C=CCN1C(=O)[C@@H](CC(=O)NCc2cccs2)[C@]2(C(=O)OCC)CCCCC/C=C/12	none (no result: Rv3671c inh, RecA intein inh, Mtb UGM inh, Mtb betalactam)
CC1(C)CCC(=O)N(c2ccc(OC(F)(F)F)cc2)C1=O	none
C/C(CC(=O)Nc1cc(C)ccn1)=N\NC(=O)c1cccc(C)c1	RecA intein inh 70 | GFP chromophore 18
CC1=NN(c2ccccc2)C(=O)C1N=Nc1cccc(O)c1 (stereo unspecified)	none
c1cncc(CNc2ncnc3sc4c(c23)CCCC4)c1	RecA intein inh 36 | GFP chromophore inactive
O=C1/C(=C/c2ccc(F)cc2)SC(=S)N1CC(=O)N1CCCCC1c1cccnc1 (stereo unspecified)	RecA intein inh 38.0 | GFP chromophore inactive
CC1=NN(c2ccc(C)cc2C)C(=O)C1C(c1cccc(O)c1)C1C(=O)N(c2ccc(C)cc2C)N=C1C (stereo unspecified)	RecA intein inh 97 | GFP chromophore 1.4
O=S1(=O)c2ccc(Br)cc2OC[C@@H](Cc2ccccc2)N1Cc1cn(Cc2ccc(Cl)cc2)nn1	none (no result: Rv3671c inh, RecA intein inh, Mtb UGM inh, Mtb betalactam)
Clc1ccc(CSC(Cn2ccnc2)c2ccc(Cl)cc2Cl)cc1 (stereo unspecified)	RecA intein inh 42 | GFP chromophore 23
C/C(CC(=O)Nc1cccnc1)=N\NC(=O)C(=O)NC(C)C	none
S=C(Nc1ccc(Cl)cc1)N1CCN(C2CCCCC2)CC1	none
O=C(NCCc1c[nH]c2ccccc12)OCc1cn(Cc2ccc(F)cc2F)nn1	none (no result: Rv3671c inh, RecA intein inh, Mtb UGM inh, Mtb betalactam)
CC1=NN(Cc2ccccc2)C(=O)C1C(c1ccccc1)C(C#N)C#N (stereo unspecified)	RecA intein inh 87.5 | GFP chromophore 8.7
CC1=NNC(=O)C1C(c1ccc(Cl)cc1)C(C#N)C#N (stereo unspecified)	RecA intein inh 84.8 | GFP chromophore 11.2
COc1ccc(CC(=O)N/N=C(\C)CC(=O)Nc2ccc(N(C)C)cc2)cc1	none
COc1ccc(NC(=O)Cn2ncc(Cl)c(Cl)c2=O)cc1S(=O)(=O)N1CCOCC1	RecA intein inh 43.2 | GFP chromophore 30.5
O=C(Cc1ccc(Cl)cc1)NCCCn1ccnc1	none
C/C(CC(=O)Nc1cccnc1)=N\NC(=O)c1ccc([N+](=O)[O-])c(Cl)c1	RecA intein inh 61 | GFP chromophore 35
Cc1oc2cc([N+](=O)[O-])c(O)c([N+](=O)[O-])c2c1C(=O)c1ccc(Cl)cc1	RecA intein inh 37.2 | GFP chromophore 21.7
CCCCCCCCNC(=O)C1CSCCS(=O)(=O)N1Cc1ccc(OC)cc1 (stereo unspecified)	none (no result: Rv3671c inh, RecA intein inh, Mtb UGM inh, Mtb betalactam)
CN1CCc2nc3sc(C(=O)NC(C)(C)C)c(N)c3cc2C1	none
CCOc1cc(C(c2c(C)[nH][nH]c2=O)c2c(C)[nH][nH]c2=O)cc([N+](=O)[O-])c1O	RecA intein inh 97 | GFP chromophore 0.45
Cc1c(/C=N/Nc2nc3ccccc3[nH]2)c2ccccc2n1C	RecA intein inh 39 | GFP chromophore 12
COc1ccccc1NC(=O)c1cnc(SCC(=O)NCC2CCCO2)n(C)c1=O (stereo unspecified)	RecA intein inh 45.1 | GFP chromophore inactive
CC(C)(C)N(Cc1cn(CC2CCCCC2)nn1)S(=O)(=O)c1ccccc1Br	none (no result: Rv3671c inh, RecA intein inh, Mtb UGM inh, Mtb betalactam)
COc1cc(C(c2c(C)[nH][nH]c2=O)c2c(C)[nH][nH]c2=O)cc([N+](=O)[O-])c1O	RecA intein inh 97 | GFP chromophore 0.45
COC(=O)[C@]12C[C@H](CC(=O)N3CCCCC3)C(=O)N(CCc3ccc(OC)c(OC)c3)C1=C[C@H](COCc1ccccc1)O[C@@H]2C	none (no result: Rv3671c inh, RecA intein inh, Mtb UGM inh, Mtb betalactam)
C(=N\c1nc2ccccc2n1CCN1CCCCC1)/c1ccc2c(c1)OCO2	none
Cc1nn(-c2ccccc2)c(Cl)c1CN(C(=O)CCl)c1ccc(Cl)cc1	RecA intein inh 88 | GFP chromophore 2.2
CC1=NN(Cc2ccccc2)C(=O)C1C(c1ccc(Cl)cc1)C(C#N)C#N (stereo unspecified)	RecA intein inh 79.6 | GFP chromophore 6.21
COc1ccccc1NC(=O)C1C2C=CC(C2)C1C(=O)NCc1cccnc1 (stereo unspecified)	none
CCOC(=O)c1c(NC(=O)CN2CCCCC2)sc(CN(C)C)c1-c1ccccc1	none
C/C(CC(=O)NCc1ccco1)=N\NC(=O)c1ccc(Cl)cc1Cl	none
O=C1C(Cl)=C(Nc2ccccc2)C(=O)c2ccccc21	none
Cc1[nH]n(-c2ncc(-c3ccccc3)s2)c(=O)c1C(c1ccc(Cl)cc1)C(C#N)C#N (stereo unspecified)	none
COC(=O)CS(=O)(=O)c1nnc([C@H](Cc2ccccc2)NC(=O)OC(C)(C)C)o1	RecA intein inh 68.7 | GFP chromophore 14.5
CCCCCCCCN1C(=O)[C@@H](CC(=O)NCc2ccc(C)o2)C[C@@]2(C(=O)OC)C1=C[C@H](COCc1ccccc1)O[C@@H]2C	none (no result: Rv3671c inh, RecA intein inh, Mtb UGM inh, Mtb betalactam)
Cc1ccc(S(=O)(=O)Nc2ccc(Br)cc2C(NCC(=O)O)c2ccccc2)cc1 (stereo unspecified)	none
COC(=O)C1CN(Cc2ccc(OC)cc2)CCS(=O)(=O)N1Cc1ccc(C(F)(F)F)cc1 (stereo unspecified)	none (no result: Rv3671c inh, RecA intein inh, Mtb UGM inh, Mtb betalactam)
O=C(Cc1cc(=O)[nH][nH]1)N/N=C/c1ccccc1Cl	RecA intein inh 74.0 | GFP chromophore 7.7
N#CC(c1ccccc1)C1CCN(Cc2ccccc2)CC1 (stereo unspecified)	none
O[C@H](COc1ccc(OC(F)(F)F)cc1)CN1CCC(C(O)(c2ccccc2)c2ccccc2)CC1	none (no result: Rv3671c inh, RecA intein inh, Mtb UGM inh, Mtb betalactam)
COC(=O)C12C=C3CC(C)=C3C(=O)N1Cc1[nH]c3ccccc3c1C2 (stereo unspecified)	none (no result: Rv3671c inh, RecA intein inh, Mtb UGM inh, Mtb betalactam)
Cc1cccc(CS(=O)(=O)c2nnc([C@H](Cc3ccccc3)NC(=O)OC(C)(C)C)o2)c1	RecA intein inh 36.4 (no result: CCHFV vOTU inh) | GFP chromophore 10.9
Oc1cccc(Nc2nc(-c3ccccc3Cl)nc3ccccc23)c1	RecA intein inh 35.0 | GFP chromophore inactive
Cc1nn(CCC(=O)O)c2nc(-c3cccnc3)cc(C(F)(F)F)c12	none
Oc1ccc(O)c(Cc2nc3ccccc3s2)c1	RecA intein inh 31.3 | GFP chromophore inactive
Cc1nn(-c2ccccc2)c(Cl)c1CN(C(=O)CCl)c1cccc2ccccc12	RecA intein inh 67 (no result: Mtb betalactam) | GFP chromophore 6.3
CCOC(=O)c1cccc(-c2ccc(C=O)o2)c1	none
CCOC(=O)c1sc(N(Cc2ccccc2)C(=O)CCl)nc1C	RecA intein inh 88.4 | GFP chromophore 3.07
CCOC(=O)N1C(=O)[C@](c2ccc(Cl)cc2)(C(C)C)N1C(=O)OCC	RecA intein inh 34.0 | GFP chromophore 3.5
COc1ccc(-c2c[nH]c(=O)[nH]c2=O)cc1OC	none
CC(C)C[C@@H]1COc2cc(Br)ccc2S(=O)(=O)N1Cc1cn(CCC2OCCCO2)nn1	none (no result: Rv3671c inh, RecA intein inh, Mtb UGM inh, Mtb betalactam)
O=C(NCC1(c2ccccc2)CCCC1)C1(c2ccccc2)CCCC1	RecA intein inh 30 | GFP chromophore inactive
N#Cc1c(-c2ccccc2)nc(SCC(=O)N2c3ccccc3Sc3ccccc32)[nH]c1=O	RecA intein inh 44.2, CCHFV vOTU inh 32.6 | GFP chromophore 10.4
CN1N=C(C(C)(C)C)CC1=O	RecA intein inh 35.6 | GFP chromophore 18.6
COC(=O)CCC(=O)N1C2=NC3=C(C(=O)N(Cc4ccc5c(c4)OCO5)C3=O)C3N(C)c4ccccc4[C@]23C[C@H]1CO (stereo partly specified)	none (no result: Rv3671c inh, RecA intein inh, Mtb UGM inh, Mtb betalactam)
O=C1/C(=C/c2cccc([N+](=O)[O-])c2)CCc2ccccc21	RecA intein inh 45 | GFP chromophore 29
COc1cc2[nH]c3c(Cl)ncnc3c2cc1OC	none
